From PMC7819943, “Rice protein-binding microarrays: a tool to detect cis-acting elements near promoter regions in rice”
In all, about 68,000 sequences were measured (“fluorescence intensity (a.u.)”: median about 9,100, highest 2% from about 16,000 on). Many of the other results were omitted from the sample, so the highest values are more common in it than they were.

molecular target: OsWRKY34 (Oryza sativa, UniProt Q0JBA9 1-250); test: protein-binding microarray (RPBM); PBS, 2% BSA, 51.3 ng/ul salmon testes DNA, 50 uM zinc acetate, 200 nM TF, 25 C, 1 h; high values mean tight binding; conditions: protein: recombinant; tags: N-terminal polyhistidine and DsRed monomer fusion (pET32a); label: CyDye5-dUTP incorporated in the synthesized complementary strand; 3' TTTTT single-stranded linker to array surface; dsDNA, one strand shown
Outline: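 Polyhistidine-tagged DsRed fusions of transcription factors, joined at the N-terminus, were expressed in E. coli BL21-CodonPlus and isolated on Ni–NTA. They were incubated at 200 nM for 1 h at 25 °C on a custom Agilent array, double-stranded and BSA-blocked, in PBS with 2% BSA, salmon testes DNA and 50 µM zinc acetate. The binding signal is per-feature fluorescence intensity (arbitrary units) read on an Axon 4000B scanner after washing.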

OsWRKY34, sequence (Q0JBA9 entry or part of it): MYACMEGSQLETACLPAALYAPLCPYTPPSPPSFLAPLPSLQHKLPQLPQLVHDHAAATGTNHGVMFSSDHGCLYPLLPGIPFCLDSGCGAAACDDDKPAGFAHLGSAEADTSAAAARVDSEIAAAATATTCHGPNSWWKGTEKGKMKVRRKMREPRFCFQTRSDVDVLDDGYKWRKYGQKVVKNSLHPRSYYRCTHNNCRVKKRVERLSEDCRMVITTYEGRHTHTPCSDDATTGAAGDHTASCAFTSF

Row | Sequence | binding signal
1 | AAGGCGGGAGGTTGAGAGAGAGATAAGGGAGAGAGAGGGGCGGAGTCACCTAGTGCAG | 8120 fluorescence intensity (a.u.)
2 | TTTTTGGTGGGGTAGAGTTGTATTTGGTTTGAGGCCAATTCGGAGTCACCTAGTGCAG | 9480 fluorescence intensity (a.u.)
3 | CTCCTCGCCTTCTTCTCCATCTCCATCTCGCATCTTCTCTCGGAGTCACCTAGTGCAG | 11400 fluorescence intensity (a.u.)
4 | CATCCGGCCATGGTGATGACCGGCGGCGATGATCAGCAGCCGGAGTCACCTAGTGCAG | 48200 fluorescence intensity (a.u.)
5 | GTGGGGTTTTCGATGGTGTTTCATTCTTTTTCTCAATGTACGGAGTCACCTAGTGCAG | 20300 fluorescence intensity (a.u.)
6 | GATGTCTCTCTTTTTTTTTTTGGTTTGGGTTGTCACTTTTCGGAGTCACCTAGTGCAG | 9400 fluorescence intensity (a.u.)
7 | GCTGTTCCATGCTCCACAACCCCGGGTCATTGACCCAATCCGGAGTCACCTAGTGCAG | 16700 fluorescence intensity (a.u.)
8 | TAATGTATAACGCCGTTAACTTTTTAACAAACGTTTGACCCGGAGTCACCTAGTGCAG | 8430 fluorescence intensity (a.u.)
9 | CTTGGAGGTGGTTCAGGTGGAGGCGGCGGTCTCGGAGGTGCGGAGTCACCTAGTGCAG | 9240 fluorescence intensity (a.u.)
10 | CCTCTCGGGCGCCTCTCCTCTCCATCATTCCTCCCACTGCCGGAGTCACCTAGTGCAG | 9880 fluorescence intensity (a.u.)
11 | AGTTTTATCCTGGGTTTGTGTTTGGTGCTGTTCTTGCGTGCGGAGTCACCTAGTGCAG | 10200 fluorescence intensity (a.u.)
12 | TTTCATTGTTTCCGCAGACACGCTTTTCAAACTACTAAACCGGAGTCACCTAGTGCAG | 8080 fluorescence intensity (a.u.)
13 | TTGGTTCGGTTTTTTCTGCCCGCGTCGGTTTTTGTCTCACCGGAGTCACCTAGTGCAG | 20100 fluorescence intensity (a.u.)
14 | CAGTGGAGGGTTGGATCGGTGTGTAGGGGCTTAAGTGCAACGGAGTCACCTAGTGCAG | 9610 fluorescence intensity (a.u.)
15 | TGCATTTCAATTCAAATTTAAGTTGATTCGTTGACTTGTTCGGAGTCACCTAGTGCAG | 10100 fluorescence intensity (a.u.)
16 | TTCATATTTTCACCGTTTGGGTAGAGTGGTGGTGGGGTGTCGGAGTCACCTAGTGCAG | 10400 fluorescence intensity (a.u.)
17 | GTGTTGTGTTTATTTTTTTATAATATCCATGATTGTAATCCGGAGTCACCTAGTGCAG | 9640 fluorescence intensity (a.u.)
18 | CGGAGGCATGGGGAGGCTGCTGCGGCGCCAATTGTGGCCACGGAGTCACCTAGTGCAG | 8860 fluorescence intensity (a.u.)
19 | ACTGTGGTTTCTAGTGGGTTTTATTATTTTATAATTTGTACGGAGTCACCTAGTGCAG | 8480 fluorescence intensity (a.u.)
20 | GTTGTTGACTTTTTAAAATTTGTTTGACCATTCATCTTATCGGAGTCACCTAGTGCAG | 23100 fluorescence intensity (a.u.)
21 | ATATTCCCTCCGTTTTGAAATGTTTGACGCCGTTGACTTTCGGAGTCACCTAGTGCAG | 17000 fluorescence intensity (a.u.)

Row | Sequence | binding signal
22 | TCCTCCGAATCCCAATCTCTCGCAGTTCGTTCGAGGAGCTCGGAGTCACCTAGTGCAG | 8540 fluorescence intensity (a.u.)
23 | TATTCGATTTTGGGTGGTGGTTGTTAAGTTGGCATTTGCACGGAGTCACCTAGTGCAG | 18300 fluorescence intensity (a.u.)
24 | CCAAAAACACTCACTCGGCCCACATCACGCCACCACCCCGCGGAGTCACCTAGTGCAG | 9750 fluorescence intensity (a.u.)
25 | GTGGTGTAGTGGGAGCGGCCGAGATGGGGCGTCGACGGGGCGGAGTCACCTAGTGCAG | 8770 fluorescence intensity (a.u.)
26 | TTTATTTCCTAGATTAATTCTGATATGTTTCTATGTTTTACGGAGTCACCTAGTGCAG | 9260 fluorescence intensity (a.u.)
27 | CATGATCGCTGTGCACCTTCTGAATCATCTCTTCAATGGCCGGAGTCACCTAGTGCAG | 9780 fluorescence intensity (a.u.)
28 | GAGCACATACTTTGGTCATTAATGGTGATTATAATGATATCGGAGTCACCTAGTGCAG | 8820 fluorescence intensity (a.u.)
29 | GGTTGGTGACGCGTTGTTGTTTGTTCCTCAAATTTGTTCTCGGAGTCACCTAGTGCAG | 16500 fluorescence intensity (a.u.)
30 | GGAGGGTGGAGGGCGGAGGACGGAGGTGGTGGCGCCGCGCCGGAGTCACCTAGTGCAG | 9550 fluorescence intensity (a.u.)
31 | TACGCGTTATTTGTTTTTCGCAGCGTTTCCTTTTTTTTTTCGGAGTCACCTAGTGCAG | 9540 fluorescence intensity (a.u.)
32 | TGCGTTGACTTTATCTTCAAATTAATTATGTGCTAATAGGCGGAGTCACCTAGTGCAG | 22300 fluorescence intensity (a.u.)
33 | ATATATATATATATATATATATATATATATATGCGCAGAGCGGAGTCACCTAGTGCAG | 9140 fluorescence intensity (a.u.)
34 | GGCGGCCAGATCCGGGGCTGGGGAGGCGACGGCGGCGGGGCGGAGTCACCTAGTGCAG | 8710 fluorescence intensity (a.u.)
35 | GACACCACATAAAGACACCCATCCCCGTGATCAACTACCTCGGAGTCACCTAGTGCAG | 8320 fluorescence intensity (a.u.)
36 | GGTGGTGGTGGTGGTGGATCGGGTGGCTTTGGCTGAGATGCGGAGTCACCTAGTGCAG | 18100 fluorescence intensity (a.u.)
37 | TTCATCTCACGTACTGTTCTTTTGCCTCTCGCTAGCTCGTCGGAGTCACCTAGTGCAG | 9220 fluorescence intensity (a.u.)
38 | TCATGATGAATCGGGGTGGTGGAGGTTTGCTTGTTATGGTCGGAGTCACCTAGTGCAG | 11000 fluorescence intensity (a.u.)
39 | TAAGACGTTTTGACTTTGGTCAAACTGTTTGGTCAAAGTCCGGAGTCACCTAGTGCAG | 10600 fluorescence intensity (a.u.)
40 | TGACTTTTTTAAATATGTTTGACCGTTCGTCTTATTGAAACGGAGTCACCTAGTGCAG | 8190 fluorescence intensity (a.u.)
41 | CCCTCCGTATTTTAATGTATGACGCCGTTGACTTTTTGACCGGAGTCACCTAGTGCAG | 26800 fluorescence intensity (a.u.)
42 | GGTTATTATATCTACAAAATTCTTGCACACCTCAGCAATGCGGAGTCACCTAGTGCAG | 8090 fluorescence intensity (a.u.)
